Assay outcomes as filed in PubChem BioAssay.
SARS PLP yeast – blocks SARS-CoV papain-like protease in a yeast assay | S. cerevisiae expressing SARS-CoV PLpro, growth rescue | Potency, µM (top dose mostly 32.9 µM), actives largely listed as activators | hit rate 0.19% among 330,000 | AID 485353; further: nearly all actives have a fitted effect of over 55% in size
NS1 function inh – inhibitors of influenza NS1 protein function; Potency, µM (highest dose often 46.1 µM); hit rate 0.4% among 270,000; further: actives are rising curves; nearly all actives have a fitted effect of over 50% in size
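In this qHTS, NS1 from influenza A is expressed in budding yeast, where it slows growth. Cells are switched from glucose to 2% galactose medium (pH 6.0, -URA), treated with compound, and growth recovery is read at OD600.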
AMA1-RON2 inh – inhibitors of Plasmodium falciparum AMA1-RON2 interaction; AlphaScreen AMA1-biotinylated RON2 peptide binding; Potency, µM (top dose mostly 58.2 µM), actives largely listed as inhibitors; hit rate 0.2% among 360,000; active means well fitted inhibition curve with a large enough effect; inconclusive means small, poorly fitted or top-dose-only effect; inactive means no such curve, though single readings can be large or run the other way; further: nearly all actives have a fitted effect of over 45% in size
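AMA1 (3D7) with his tag at 25 nM final met compounds first, then biotinylated RON2 peptide at 25 nM; detection used donor plus acceptor beads, 10 µg/mL apiece, read by AlphaScreen after 30 min at room temperature.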
Hits are given with their value; . = inactive; ? = inconclusive; / = not tested or not shown; [ ] = another dose, or the depositor's remark. Rows were chosen to be rich in hits. Some 0.65% of all compounds tested hit in one or more screens of this group. Unless noted, the call rests on the fitted dose curve.

SMILES | SARS PLP yeast | NS1 function inh | AMA1-RON2 inh
CCc1ccc(N(CC(=O)NC(C)(C)C)C(=O)CCC(=O)Nc2ccccn2)cc1 | . | . | .
Cc1cccc(NC(=O)C2CCN(S(=O)(=O)c3cccc4nonc34)CC2)c1 | . | . | .
CN(C)c1ccc(-c2ccnc3c2CC(C)(C(=O)Nc2cccc(N(C)C)c2)O3)cc1 (configuration not stated) | / | / | 18µM
C[C@@H]1CN([C@H](C)CO)C(=O)c2c(c3ccccc3n2C)-c2ccccc2CO[C@H]1CN(C)C(=O)CCC(F)(F)F | / | / | .
CC(C)(C)S(=O)(=O)N1Cc2ccc(CO)cc2[C@H]1CCO | / | / | .
Cc1ccccc1Nc1nc(N)nc(COC(=O)c2ccc([N+](=O)[O-])o2)n1 | . | / | .
Nc1ccc2ccccc2c1N=Nc1ccccc1 | / | / | 18µM
CCNc1ccc2noc3c2c1C(=O)c1ccccc1-3 | . | . | ?
COC(=O)C1=Nc2ccccc2/C1=C\c1c(O)n(-c2ccc(OC)cc2)c(=O)[nH]c1=O | . | . | .
Cc1ccc(NC(=O)COC(=O)c2cc(=O)c3cc(F)ccc3o2)cc1 | . | / | .
Cc1ccc(-c2nc3ccccc3[nH]2)cn1 | . | . | .
CCCCc1cc(=O)oc2cc(C)c(CN3CCCC3)c(O)c12 | . | . | .
CCc1cc(=O)oc2cc(C)c(CN3CCCC(C)C3)c(O)c12 (configuration not stated) | . | . | 19µM
CNc1nc(NCc2ccc(N(C)C)cc2)c2sccc2n1 | / | / | 20µM
O=[N+]([O-])c1ccc(N/N=C2\CC3CC=CC23)c([N+](=O)[O-])c1 (configuration not stated) | . | / | 14µM
O=C(Cc1cccs1)N/N=C/c1ccccc1 | . | . | .
Fc1ccc(Nc2ccc3ccccc3n2)c(F)c1 | . | . | .
O=c1cc2oc3cc(O)c(O)cc3c(-c3ccccc3O)c-2cc1O | . | . | 1.1µM
CS(=O)(=O)Nc1ccc(C(=O)Nc2ccccc2C(=O)N2CCCC2)cc1 | 16µM | . | .
Cn1cccc1/C=N/N1CCN(Cc2cccc3ccccc23)CC1 | . | . | 20µM
Cc1ccc(-c2nc(N)sc2CC(=O)OCC(=O)NCCC(C)C)cc1 | . | . | .
Cc1cccc(C)c1NC(=O)CN1CCN(CC(=O)NCC2(N3CCCCC3)CCCCC2)CC1 | . | / | .
O=C(Nc1nc(-c2ccc(S(=O)(=O)N3CCCC3)cc2)cs1)C1COc2ccccc2O1 (configuration not stated) | . | 7.9µM | .
COc1ccccc1-c1nnc(SC/C(O)=C(\C#N)c2nc3ccccc3[nH]2)n1C1CCCCC1 | . | ? | .
O=C(CSc1nc2ccccc2c(=O)n1-c1ccccc1F)Nc1ccc2c(c1)CCC2 | . | ? | .
SMILES | SARS PLP yeast | NS1 function inh | AMA1-RON2 inh
CN(C)c1ccc(CNC(=O)C2Cc3c(-c4ccccc4Oc4ccccc4)ccnc3O2)cc1 (configuration not stated) | / | / | 10µM
CN(C)c1ccc(CNC(=O)C2(C)Cc3c(-c4ccccc4)ccnc3O2)cc1 (configuration not stated) | / | / | 28µM
COc1ccccc1Nc1cc(C)nc2c(C)ccc([N+](=O)[O-])c12 | . | . | 3.2µM
Cn1ccc2c(N3CCCCCC3)cc3c(c21)C1CCC3O1 (configuration not stated) | / | / | 32µM
OCC[C@H]1C[C@H](O)[C@@H](O)[C@]2(OCCc3ccccc32)O1 | . | / | .
CCCN(CC(=O)Nc1cccc(Br)c1)CC(=O)Nc1ccc(F)c(F)c1F | . | . | .
O=C(Nc1nc(-c2ccccc2)c(-c2ccccc2)o1)c1ccc(F)cc1 | . | . | .
COc1ccc(-c2nnc(NC(=O)c3ccc(S(=O)(=O)N4CCc5ccccc5C4)cc3)o2)cc1 | . | . | .
Cc1ccc(/C=C2\SC(=S)N(CCC(=O)N3CCOCC3)C2=O)cc1 | . | . | .
O=C(NCCCN1CCCC1=O)c1cc2nc(-c3ccco3)cc(C(F)(F)F)n2n1 | 22µM | . | .
CC1(C(=O)Nc2ccc3c(c2)OCO3)CCN1C(=O)CCc1cccs1 (configuration not stated) | / | / | .
CC1=C(C(=O)N2CCCCC2)C2(CCC(C)CC2)OC1=O (configuration not stated) | . | . | .
Cc1ccc2c(c1)C=CC(C#N)N2C(=O)c1ccccc1 (configuration not stated) | 11µM | . | .
O=C(Nc1cccc(-c2ccc(F)cc2)c1)C1CCCN(Cc2cccnc2)C1 (configuration not stated) | . | . | .
COc1ccc(OCC(=O)Nn2c(-c3ccc(C)cc3)nc3ccccc3c2=O)cc1 | . | . | .
O=C(/C=C/c1ccc(O)c(O)c1)O[C@H](Cc1ccc(O)c(O)c1)C(=O)O | . | 5.6µM | /
CCN(CC)S(=O)(=O)c1ccc(N2CCOCC2)c(NC(=O)C2CCCO2)c1 (configuration not stated) | . | . | .
COc1ccc(C2CC(c3ccc(Cl)cc3)=NN2C(=O)c2cccc([N+](=O)[O-])c2)cc1 (configuration not stated) | . | ? | .[2.32 µM]
Cc1ccc(C2=NC(=O)/C(=C/c3cc(O)c(O)c(Br)c3)S2)cc1 | 6.3µM | / | ?
CN(CCO)c1cc(N2CCCCC2)c2nonc2c1[N+](=O)[O-] | . | / | 1.8µM
Cc1cc(C2=NNC(=NC3CC3)SC2)c(C)n1Cc1ccco1 | 10µM | . | .
Cc1cc(N2CCN(C)CC2)nc(-c2ccccc2O)n1 | . | . | .
CN(C)c1ccc(CNC(=O)C2(C)Cc3c(-c4ccc5c(c4)OCO5)ccnc3O2)cc1 (configuration not stated) | / | / | 28µM
CC1CCCCN1C(=S)Nc1ccc(OC(F)F)cc1 (configuration not stated) | . | . | .[2.32 µM]
O=C(COc1ccc2ccc(=O)oc2c1)Nc1c(Cl)cccc1C(F)(F)F | . | . | .
SMILES | SARS PLP yeast | NS1 function inh | AMA1-RON2 inh
COC(=O)[C@]12CCCCC=C1N(Cc1ccccc1)C(=O)[C@H](CC(=O)N1CCCC1)C2 | / | / | .
CN(C)c1ccc(CNC(=O)C2(C)Cc3c(-c4ccc(N(C)C)cc4)ccnc3O2)cc1 (configuration not stated) | / | / | 11µM
CN(Cc1cn(Cc2ccccc2)nn1)C1CN(Cc2cn(Cc3ccccc3)nn2)S(=O)(=O)C1 (configuration not stated) | / | / | .
CN(CC(=O)Nc1ccc(F)c(F)c1F)C(=O)C1=NN(c2ccccc2)C(=O)CC1 | . | / | .
Cn1ccc2c(N3CCCCC3)cc3c(c21)C1CCC3C1 (configuration not stated) | / | / | 16µM
CN(Cc1ccc(C(C)(C)C)cc1)C(=O)C1CSC2(C)CCC(=O)N12 (configuration not stated) | . | / | .
O=C(Nc1cc(S(=O)(=O)N2CCCCCC2)ccc1OCC(F)(F)F)c1cnccn1 | . | / | .
O=Cc1ccccc1-n1cccn1 | . | / | .
COc1cccc(C(=O)N2CCC2(C)C(=O)NC(C)C)c1 (configuration not stated) | / | / | .
